Assay type in all cases: functional
Test [1] relates to Plasmodium falciparum. Description: GSK_TCMDC: Inhibition of Plasmodium falciparum 3D7 in whole red blood cells, using parasite LDH activity as an index of growth. Test compounds present at 2uM.
Test [2] has as its system Plasmodium falciparum. The test is described as follows: GSK_TCMDC: Inhibition of Plasmodium falciparum Dd2 in whole red blood cells, using parasite LDH activity as an index of growth. Test compounds present at 2uM.
The next test relates to HepG2. The test is described as follows: GSK_TCMDC: Percent inhibition of human HepG2 cell line. Test compounds present at 10uM.

In general, Inhibition refers to the relative decrease from the control value, in per cent.

In the case of `Cc1cc(Cl)ccc1N(Cc1ccccc1)c1ccnc(Cl)n1`, the Inhibition with Plasmodium falciparum [1] is listed as 97%; in the test on Plasmodium falciparum [2], 98%; in the test on HepG2, 16%.

As to `CC[C@H]1CN(C/C=C/c2ccc(OC)cc2)CC[C@H]1CCCc1ccnc2ccc(O)cc12`, the Inhibition in the test on Plasmodium falciparum [1] is listed as 99%; in the test with Plasmodium falciparum [2] it was 72%; in the test on HepG2, 24%.

For the compound `CC(C)CCNc1nc(NCc2ccccc2)c2cc(O)ccc2n1`, the Inhibition with Plasmodium falciparum [1] is listed as 100%; in the test on Plasmodium falciparum [2], 92%; in the test on HepG2, 25%.

Take `COCCOc1ccc(C(F)(F)F)cc1NC(=O)Cc1c(F)cccc1Cl`: the Inhibition in the test with Plasmodium falciparum [1] was 88%; in the test on Plasmodium falciparum [2], 74%; in the test with HepG2 it was 18%.

As to `CCCOc1cc(Cc2cnc(N)nc2N)cc(OC)c1OC`, the Inhibition with Plasmodium falciparum [1] turned out to be 85%; in the test on Plasmodium falciparum [2], 1%; in the test with HepG2, 21%.

In the case of `O=C(NC1CCC(N2CCN(c3cccc(C(F)(F)F)c3)CC2)CC1)c1cc2ccccc2[nH]1` (stereo unspecified), the Inhibition is 99% in the test with Plasmodium falciparum [1], 22% in the test on Plasmodium falciparum [2] and 23% with HepG2.

Regarding `CCC1(CC)NC(N)=NC(=N)N1OCc1ccc(Cl)c(Cl)c1.Cl`, the Inhibition with Plasmodium falciparum [1] was 94%; in the test with Plasmodium falciparum [2], 49%; in the test on HepG2 it was 49%.

On to `CCCCCCCCNCCCSCCCNCCCCCCCC.Cl`, for which the Inhibition came to 97% in the test on Plasmodium falciparum [1], 47% with Plasmodium falciparum [2] and 63% in the test with HepG2.

As for `CSc1ccc2nccc(Nc3ccc(Oc4ccccc4)cc3)c2c1.Cl`, the Inhibition in the test with Plasmodium falciparum [1] was 94%; in the test on Plasmodium falciparum [2] it was 68%; with HepG2, 30%.

In the case of `CN1CCCN(Cc2ccc(-c3ccc(NC(=O)c4ccc(Cl)cc4)cc3)cc2)CC1.O=C(O)C(F)(F)F`, the Inhibition in the test on Plasmodium falciparum [1] turned out to be 96%; in the test on Plasmodium falciparum [2] it was 67%; in the test on HepG2, 58%.

Consider `Cc1cc(C(F)(F)F)n2nc(C(=O)N(C)Cc3cncn3Cc3ccc(F)cc3)cc2n1`, for which the values for the Inhibition in the test with Plasmodium falciparum [1], with Plasmodium falciparum [2] and in the test on HepG2 were 100%, 96% and 0%, respectively.

Take `Cc1nc(-c2nc(NCCc3cnccn3)ncc2-c2ccsc2)sc1C`: the Inhibition is given as 98% in the test on Plasmodium falciparum [1], 40% in the test with Plasmodium falciparum [2] and 0% in the test with HepG2.

As for `O=C(O)C(F)(F)F.c1cc(CNC2CCCC2)cc(-c2ccc(CNc3ccc4ncccc4c3)cc2)c1`, the results for the Inhibition with Plasmodium falciparum [1], in the test on Plasmodium falciparum [2] and with HepG2 were 98%, 24% and 32%, respectively.

As to `COc1ccc2ncc(Cl)c(CCN3CCC(NCc4ccc5c(n4)NC(=O)CS5)CC3)c2c1.Cl`, the Inhibition worked out at 100% in the test with Plasmodium falciparum [1], 34% with Plasmodium falciparum [2] and 26% with HepG2.

In the case of `Cc1ccc(NCC(=O)Nc2ccc(F)c(Cl)c2)cc1S(=O)(=O)N1CCOCC1`, the Inhibition with Plasmodium falciparum [1] is 98%; in the test with Plasmodium falciparum [2], 97%; with HepG2, 2%.

For the compound `COc1cc2c(cc1C(F)(F)F)N(C(=O)Nc1cc(Br)cc(-c3cccnc3)c1)CC2`, the figures for the Inhibition with Plasmodium falciparum [1], with Plasmodium falciparum [2] and with HepG2 were 96%, 34% and 8%, respectively.

Take `CC(C)c1cc2c(ccc3nc(N)nc(N)c32)[nH]1`: the Inhibition with Plasmodium falciparum [1] is 93%; in the test with Plasmodium falciparum [2], 4%; with HepG2, 49%.

With `CCN(CC)CCN(Cc1ccc(-c2ccc(C(F)(F)F)cc2)cc1)C(=O)c1ccc(-c2ccc(C#N)cc2)cc1`, the Inhibition in the test with Plasmodium falciparum [1] is 89%; in the test on Plasmodium falciparum [2], 31%; in the test with HepG2 it was 38%.

Turning to `COc1c(C2CCN(CCCCNC(=O)c3ccc(-c4ccc(NC(=O)C(F)(F)F)cc4)cc3)CC2)ccc2c1CCCC2`, the results for the Inhibition in the test on Plasmodium falciparum [1], in the test on Plasmodium falciparum [2] and in the test with HepG2 were 86%, 33% and 95%, respectively.

As for `O=C(Nc1nc2cc(S(=O)(=O)NCCc3cccc(F)c3)ccc2n1CCCn1ccnc1)c1ccc(Cl)cc1.O=C(O)C(F)(F)F`, the Inhibition worked out at 90% with Plasmodium falciparum [1], 8% in the test on Plasmodium falciparum [2] and 0% in the test with HepG2.

As to `COc1ccc(Nc2nc(NCc3ccc(-n4ccnc4)cc3)cc(-c3ccc(OC)cc3)n2)cc1`, the Inhibition is recorded as 96% in the test on Plasmodium falciparum [1], 25% in the test on Plasmodium falciparum [2] and 8% in the test with HepG2.

As to `CN(C)CCOc1ccc(-c2cc(-c3ccncc3)c(-c3ccc(Cl)c(O)c3)o2)cc1.Cl`, the Inhibition in the test with Plasmodium falciparum [1] worked out at 99%; in the test with Plasmodium falciparum [2], 93%; with HepG2, 0%.

Turning to `COc1cccc(CCNCCCCCCNCCc2ccc(Cl)cc2)c1.Cl`, the values for the Inhibition with Plasmodium falciparum [1], in the test on Plasmodium falciparum [2] and with HepG2 were 100%, 3% and 32%, respectively.

Consider `Cc1cccc2nc(-c3cccc(-c4cccc(NC(=O)Nc5ccc(F)c(F)c5F)c4)c3)[nH]c12`, for which the Inhibition with Plasmodium falciparum [1] was determined as 100%; with Plasmodium falciparum [2], 99%; in the test on HepG2 it was 32%.

In the case of `O=C(Nc1ccc(OC2CCN(Cc3ccco3)C2)c(Cl)c1)c1ccc2ncccc2c1.O=C(O)C(F)(F)F` (stereo unspecified), the Inhibition worked out at 92% in the test with Plasmodium falciparum [1], 42% with Plasmodium falciparum [2] and 1% in the test on HepG2.

Take `COc1ccc2[nH]ccc(=NN=Cc3cccc(F)c3)c2c1`: the Inhibition with Plasmodium falciparum [1] was found to be 100%; with Plasmodium falciparum [2], 65%; in the test with HepG2, 13%.

With `Nc1ncnc2c1ncn2C(CO)Cc1ccc(O)cc1` (stereo unspecified), the Inhibition stood at 93% with Plasmodium falciparum [1], 0% in the test on Plasmodium falciparum [2] and 0% in the test with HepG2.

For `CN1CCC[C@H]1COc1ccc(CN2CC[C@H](NC(=O)c3ccc(Cl)c(Cl)c3)C2)cc1Cl.O=C(O)C(F)(F)F`, the results for the Inhibition with Plasmodium falciparum [1], with Plasmodium falciparum [2] and in the test with HepG2 were 97%, 44% and 53%, respectively.

On to `Cc1ccc(OCCCCONC(=O)c2ccccc2)cc1`, for which the Inhibition is recorded as 96% in the test on Plasmodium falciparum [1], 1% in the test with Plasmodium falciparum [2] and 6% in the test with HepG2.

On to `O=C(Nc1cccc(CN2CCCN(Cc3ccc(O)cc3)CC2)c1)c1cccc(C(F)(F)F)c1.O=C(O)C(F)(F)F`, for which the Inhibition in the test on Plasmodium falciparum [1] was 100%; in the test on Plasmodium falciparum [2] it was 71%; in the test with HepG2, 9%.

On to `O=C(/C=C/c1ccc(Cl)c(Cl)c1)NCCCCCN1CCC(c2c[nH]c3ccccc23)CC1`, for which the Inhibition is on record as 99% in the test on Plasmodium falciparum [1], 7% in the test on Plasmodium falciparum [2] and 33% with HepG2.

For `COc1ccc(CCN(Cc2cccs2)C(=O)c2cc3sccc3n2C)cc1OC`, the Inhibition in the test on Plasmodium falciparum [1] was 94%; with Plasmodium falciparum [2] it was 97%; in the test on HepG2, 0%.

The record behind these values is ChEMBL document CHEMBL1157539, “Thousands of chemical starting points for antimalarial lead identification” (Nature, 2010).
